Out of some 85,000 compounds screened, about 5,100 (6%) were called active. What follows is part of a selection rich in actives, with near analogues and random picks from the rest. A number with no mark means an inactive call.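 The calls were made as follows: active = viability at or below 40%; inactive = viability above 40%.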
assay: H69AR cell viability reduction – human, 86K library, primary screen (AID 598); settings: H69AR lung tumor viability, ATP luminescence, 72 h; at 10 µM; active compounds read low;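 also: multidrug resistant small cell line overexpressing MRP-1 efflux transporter; 100% = mean luminescence of untreated control wells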

SMILES | viability
CC(=O)c1c(C)n(C(C)C)c2ccc(O)cc12 | 98.6%
CCOC(=O)c1c(N)n(CCN2CCOCC2)c2nc3ccccc3nc12 | 92.9%
CCOc1ccc(CN(CCCl)CCCl)cc1C(=O)OC | 54.1%
COc1cc(Cn2c(N)c(C(=O)NCc3ccco3)c3nc4ccccc4nc32)cc(OC)c1OC | 9.48% (active)
COc1ccc(CN2CCN(c3ccccc3F)CC2)c(OC)c1 | 78.7%
Cc1ccc(N(C)C(=O)Oc2cccc3ccc(C)nc23)cc1 | 90%
c1cc2c(cc1CCNC1CCCCCC1)OCO2 | 73.7%
CCC(=NCc1ccco1)c1c(O)n(Cc2ccccc2)c(=O)[nH]c1=O | 71.1%
CCCCCn1c(=O)c(C(=O)NCc2ccccn2)c(O)c2ccccc21 | 20.3% (active)
CCC(=NCCc1ccccc1)c1c(O)n(C2CCCCC2)c(=O)[nH]c1=O | 25.3% (active)
Cc1ccc(Cn2c(C)c3cnn(CC(=O)N4CCC5(CC4)OCCO5)c(=O)c3c2C)cc1 | 37.9% (active)
CCOC(=O)c1c(N)n(Cc2ccccc2)c2nc3ccccc3nc12 | 74.2%
O=C(CCCn1c(=O)[nH]c2cc(Cl)ccc2c1=O)N1CCC2(CC1)OCCO2 | 82.2%
CC(=O)c1c(O)n(C2CCCCCC2)c(=O)[nH]c1=O | 88.7%
CCCCn1c(O)c(C(CC)=NCc2ccco2)c(=O)[nH]c1=O | 76.8%
COc1ccc(-c2nc(CS(=O)CC(=O)N3CCC4(CC3)OCCO4)c(C)o2)cc1 (stereo not given) | 92.7%
CCN(N=Nc1nonc1OC)c1nonc1OC | 95.7%
CN(C)C(=O)NC(O)C(Cl)(Cl)Cl (stereo not given) | 103%
Cn1c(O)c(C=NCCN2CCNCC2)c(=O)n(C)c1=O | 93.2%
COc1ccc(CCn2c(O)c(C=NCCCn3ccnc3)c(=O)[nH]c2=O)cc1OC | 87.2%

Source: PubChem BioAssay AID598 (SRMLSC, 2007)
